According to PubChem BioAssay (NCATS):
Results filed as inconclusive are left out. A number with no mark means an inactive call. The call rests on the fitted dose curve; in most records, active means well fitted cell-killing curve with a large enough effect; inconclusive means small, poorly fitted or top-dose-only effect; inactive means flat fitted curve, though single readings scatter.

Test: qHTS of pediatric cancer cell lines to identify multiple opportunities for drug repurposing: Primary screen for TC32 cells (AID 1347089); further: nearly all actives have a fitted effect of over 60% in size
Conditions: TC32 Ewing sarcoma viability, CellTiter-Glo luminescence, 48 h; series mostly up to 45.8 µM; activity change, negative = cytotoxic: at the top concentration
From the text: Drug repurposing or repositioning has been offered as a strategy for drug development in oncology programs. This approach has special potential for childhood cancers and other rare or orphan diseases, where the expected return on new drug development has been a disincentive to pharmaceuticals.
In this project we exploit the poly-pharmacology of drugs to discover new indications via phenotypic screening of a panel of 19 well-characterized cell lines derived from solid tumors seen in children and adolescents. The goal is to identify approved drugs with previously unrecognized anticancer properties that has the potential to reveal new mechanisms and biological processes involved in carcinogenesis or drug resistance. We employed a titration-based paradigm (quantitative high-throughput screening or qHTS), where all compounds were tested at multiple concentrations for their effect on cell viability. Concentration-response curves (CRCs) were derived directly from the primary screen, and both potency and efficacy values were used to identify compounds with robust bioactivity profiles. We screened the NIH Chemical Genomics Center (NCGC) Pharmaceutical Collection (NPC) and Mechanism Interrogation Plate (MIPE) small molecule collections of approved and investigational compounds against these cell lines; and measured metabolically active cells after 48 hours of compound treatment as a proxy for cell viability.
Assay Submitter: Nathalia J. Martinez, National Center for Advancing Translational Sciences, National Institutes of Health, Rockville, MD, USA; email: natalia.martinez@nih.gov
[1] Shen, M et al. Quantitative high-throughput phenotypic screening of pediatric cancer cell lines identifies multiple opportunities for drug repurposing. Oncotarget 2017 Dec 19;9(4):4758-4772. PMID 29435139.
The cells were obtained from University of North Carolina (UNC), Pediatric Preclinical Testing Program (PPT), and Coriell Institute (CI).
qHTS cell viability assay:
Cells were assayed in growth media at a density of 500-1,000 cells/well. Five microliters of cells were dispensed into 1,536-well, white, solid-bottom, TC-treated plates (Greiner Bio One) using a multidrop dispenser and incubated at 37 degrees C, 5% CO2, under a humidified atmosphere for 5 hours. Twenty-three nanoliters of compounds and controls (neutral control DMSO or positive control bortezomib at final concentration of 2.3 uM) were subsequently transferred by Kalypsys pintool. For primary screens, the MIPE collection was tested at 11-point dilutions (final concentrations range from 0.78 nM to 46 µM) and the NPC collection at 8-point dilutions (final concentrations range from 0.59 nM to 46 µM). Compounds tested in follow-up screens were assayed at 11-point dilutions. Cells were incubated for 48 hours, followed by addition of 3 uL of CellTiter-Glo (Promega). After a 15min incubation at room temperature, samples were analyzed for luminescence intensity using a ViewLux High-throughput CCD imager equipped with clear filters.
On the % scale 0 is the no-effect control and ±100 the full control effect.

| SMILES | activity change, negative = cytotoxic |
| --- | --- |
| O=C(O)Cc1ccccc1Oc1ccc(Cl)cc1Cl | 7.75% |
| Oc1ccccc1-c1nnco1 | 5.25% |
| Cc1ccc(C(=O)Oc2ccc(C(O)CNC(C)(C)C)cc2OC(=O)c2ccc(C)cc2)cc1 (stereo not given) | 9.19% |
| OCc1cccnc1 | 13.3% |
| NS(=O)(=O)c1cc(C(=O)NN2C[C@H]3[C@H]4CCC(C4)[C@H]3C2)ccc1Cl | 9.97% |
| NCC[C@H](O)C(=O)N[C@@H]1C[C@H](N)[C@@H](O[C@H]2O[C@H](CN)[C@@H](O)[C@H](O)[C@@H]2O)[C@H](O)[C@@H]1O[C@H]1O[C@H](CO)[C@@H](O)[C@H](N)[C@@H]1O | 10.2% [at 0.594 µM] |
| CCOc1ncc(F)c(=O)[nH]1 | 6.3% |
| CC(=O)OCC[N+](C)(C)C | 6.36% |
| O=C1CC2(CCCC2)CC(=O)N1 | 23.4% |
| O=C(Oc1ccccc1)c1ccccc1O | -3.83% |
| O=C1NC(c2ccccc2)(c2ccccc2)C(=O)N1COP(=O)(O)O | 5.67% |
| CC(C)NC(=O)c1ccc(C=O)cc1 | 14.1% |
| CCOC(=O)OCC/C(SC(=O)OCC)=C(\C)N(C=O)Cc1cnc(C)nc1N | 0.307% |
| CC(C)NCCCC1(C(N)=O)c2ccccc2-c2ccccc21 | 3.88% |
| CN1CCN(N)CC1 | 5.93% |
| O=C1Nc2ccccc2C1(c1ccc(O)cc1)c1ccc(O)cc1 | -5.99% |
| O=C(C1CCCCC1)N1CC(=O)N2CCCc3ccccc3C2C1 (stereo not given) | 18.3% |
| C/C(=N\O)[C@@H](C)NCC(C)(C)CN[C@H](C)/C(C)=N/O | 9.69% |
| O=C(O)/C=C(\CC(=O)O)C(=O)O | 8.32% |
| CC(=O)O[C@@H]1CC2C3CCc4cc(OC(=O)c5ccccc5)ccc4C3CCC2(C)[C@H]1OC(C)=O (stereo not given in full) | 5.69% |

| SMILES | activity change, negative = cytotoxic |
| --- | --- |
| O=C(NN1CCCC1)NS(=O)(=O)c1ccc(Cl)cc1 | 2.74% |
| CCc1cccc2c(CCO)c[nH]c12 | 18.9% |
| O=C1OC2(c3ccccc31)c1cc(I)c(O)c(I)c1Oc1c2cc(I)c(O)c1I | -11.9% |
| Cc1[nH]cnc1-c1ccc(Cl)cc1 | 8.8% |
| CCOC(=O)NNc1ccc(N(CC)CC(C)O)nn1 (stereo not given) | -13.2% |
| Cc1ccc2ccc(Cl)cc2n1 | 7.52% |
| Nc1nc2ccccc2n1Cc1ccc(F)cc1 | -1.41% |
| CN1Cc2cc(C(=O)N3CCC(C4CCNCC4)CC3)ccc2NC(CC(=O)O)C1=O (stereo not given) | 9.15% |
| CCOc1ccccc1OCC1CNCCO1 (stereo not given) | 1.87% |
| Cc1ccccc1N1CCN(CCc2nnc3n2CCCC3)CC1 | 2.6% |
| Cc1cc(=O)oc2cc(O[C@@H]3SC[C@@H](O)[C@H](O)[C@H]3O)ccc12 | 16.3% |
| CCOC(=O)C(=O)CCc1ccccc1 | 10.2% |
| COc1cc(C(=O)NC2CCCNC2)cc(OC)c1OC (stereo not given) | 16.9% |
| CCOC(=O)c1cc(=O)c2c(OCC(COc3cccc4oc(C(=O)OCC)cc(=O)c34)OC(=O)[C@@H](N)CCCCN)cccc2o1 | 4.84% |
| O=C(CCCCC(=O)Nc1c(I)cc(I)c(C(=O)O)c1I)Nc1c(I)cc(I)c(C(=O)O)c1I | -3.24% |
| CCC(=O)O[C@]1(C(=O)COC)[C@@H](C)C[C@H]2[C@@H]3CCC4=CC(=O)C=C[C@]4(C)C3(F)[C@@H](O)C[C@@]21C (stereo not given in full) | 13% |
| COc1ccc(/C(C)=C/C(=O)O)c(OC)c1 | 13.6% |
| O=C(OCC(O)CO)c1ccccc1Nc1ccnc2c(C(F)(F)F)cccc12 (stereo not given) | 6.13% |
| CC(C)(C)CC(=O)OCC(=O)[C@@]1(O)CC[C@H]2[C@@H]3CCC4=CC(=O)C=C[C@]4(C)[C@H]3[C@@H](O)C[C@@]21C | 5.7% |
| CCN(CC)CC(=O)Oc1ccc(NC(C)=O)cc1 | 14.6% |
